This is an account of results in PubChem BioAssay (NCATS).

Records with an inconclusive call do not appear. The source made the active and inactive calls. Unless noted, the call rests on the fitted dose curve.

Assay [1] in a line: Primary qHTS for inhibitors of SARS-S pseudo-typed particle cell entry (AID 1479145). Further: nearly all actives have a fitted effect of over 45% in size. Further: potency means the concentration at half of the fitted maximal effect. On activity change, negative = inhibition: on the % scale 0 is the no-effect control and ±100 the full control effect. Particulars: outcome: dose series up to 57.1 µM unless noted. (In qHTS, concentration-response curves come from the screen itself.)
The nature of assay [2]: Primary qHTS for inhibitors of MERS-S pseudo-typed particle cell entry (AID 1479149). Further: nearly all actives have a fitted effect of over 60% in size. On activity change, negative = inhibition: on the % scale 0 is the no-effect control and ±100 the full control effect. Particulars: outcome: dose series up to 57.1 µM unless noted.
Assay [3] can be described thus: Primary qHTS for Vero E6 cytotoxicity: counterscreen for inhibitors of SARS-S pseudo-typed particle cell entry (AID 1479150). Particulars: outcome: dose series up to 57.1 µM unless noted.
The nature of assay [4]: Confirmatory qHTS to identify inhibitors of SARS-CoV-2 cell entry (AID 1645844). Further: potency means the concentration at half of the fitted maximal effect; nearly all actives have a fitted effect of over 45% in size. In short, it runs like this:
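HEK293-ACE2, overnight seeding; cpd 1 h, 37C/5% CO2; + SARS-CoV-2-S MLV PP (Wuhan-Hu-1, ΔC19); 48 h; Bright-Glo luminescence. Data normalised to S PP and bald PP wells.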

Assay [5] is described as follows: Cytotoxicity counterscreen for inhibitors of SARS-CoV-2 cell entry (AID 1645845). Further: nearly all actives have a fitted effect of over 50% in size. Conditions: outcome: dose series up to 57.1 µM unless noted. In short, it runs like this: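 Counterscreen run in the same HEK293-ACE2 line as the pseudotyped-particle entry assay, without particles. Viability after 48 h at 37 C was read as ATP luminescence, scaled between cell-containing and cell-free wells.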
(In general: The purpose of a counterscreen is to sort out artefacts and off-target activity.)

Assay [6] in a line: Primary qHTS to identify inhibitors of SARS-CoV-2 cell entry (AID 1645846). Further: nearly all actives have a fitted effect of over 45% in size. Particulars: SARS-CoV-2 pseudovirus cell entry assay, luminescence; activity change, negative = inhibition: at 57.1 µM (top of the series) unless noted. In short, it runs like this:
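Using luciferase-reporting pseudoviruses carrying Wuhan-Hu-1 spike, the screen tracks entry into stably ACE2-expressing cells over 48 hr. Activity is expressed relative to spike particles versus particles lacking any fusion protein.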

Assay [7] in a line: VSVG counterscreen qHTS to identify inhibitors of SARS-CoV-2 cell entry (AID 1645847). Further: potency means the concentration at half of the fitted maximal effect; nearly all actives have a fitted effect of over 65% in size. The method in brief: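 Entry of VSV-G pseudotyped particles into human ACE2-expressing HEK293 cells was measured by luciferase luminescence 48 h after infection, with compound added 1 h beforehand.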
Assay [8] can be described thus: NCATS anti-infectives library activity on the primary C. elegans qHTS viability assay (AID 1745855). The method in brief: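 Titration-based screen in worms: eggs hatched overnight in M9, L1 larvae fed TOP10 capsules in S medium with compound, incubated 21 °C for 7 days; fluorescent objects gated by size and intensity at days 0, 3 and 7.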
The target in assay [9] is Glutathione peroxidase 1 (Homo sapiens) (UniProt P07203). In words: Primary qHTS Assay for Inhibitors of Recombinant Selenoprotein Glutathione Peroxidase 1 (GPX1) (AID 1845191; active means well fitted curve in the direction sought with a large enough effect; an effect the other way counts as inactive or inconclusive; further: nearly all actives have a fitted effect of over 65% in size). The method in brief: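 GR-coupled readout: NADPH consumption tracked by fluorescence, ex 340/em 450 nm, at t=0 and after 15 min at RT. Final mix 10 nM GPX1, 1 mM GSH, 0.5 mM CHP, 0.5 mM NADPH, 100 nM GR, 0.01% BSA, following 30 min enzyme–compound preincubation.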

Assay [10] has as its target Phospholipid hydroperoxide glutathione peroxidase GPX4 (Homo sapiens) (UniProt P36969). In words: Primary qHTS Assay for Inhibitors of Recombinant Selenoprotein Glutathione Peroxidase 4 (GPX4) (AID 1845192; active means well fitted curve in the direction sought with a large enough effect; an effect the other way counts as inactive or inconclusive; further: nearly all actives have a fitted effect of over 65% in size). The method in brief:
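Steps: GPX4 plus compound, 30 min RT; add GR/GSH/NADPH master mix; start with cumene hydroperoxide; read 340/450 nm fluorescence at 0 and 15 min. Finals were 200 nM GPX4, 1 mM GSH, 0.5 mM CHP, 0.5 mM NADPH, 100 nM GR.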

A short description of assay [11]: Primary qHTS for Huh7 cytotoxicity: counterscreen for inhibitors of MERS-S pseudotyped particle cell entry (AID 1479147). Further: potency means the concentration at half of the fitted maximal effect. Particulars: outcome: dose series up to 57.1 µM unless noted.
Assay [12] addresses Nuclear receptor subfamily 1 group I member 3 (Homo sapiens) (UniProt Q14994). Put plainly: Primary qHTS for antagonist of constitutive androstane receptor (CAR) against the NCATS DSHEA and TCM libraries (AID 1794836; active means well fitted curve in the direction sought with a large enough effect; an effect the other way counts as inactive or inconclusive;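 further: HepG2 cells stably expressing hCAR with CYP2B6 luciferase reporter stimulated by CITCO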). In short, it runs like this: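 HepG2-CYP2B6-hCAR cells, attached 5 h, given compounds plus CITCO agonist […], incubated 24 h at 37 C. Luciferase luminescence read, multiplexed with CellTiter-Fluor viability (Ex/Em 405/540 nm).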

Assay [13] is described as follows: KB-8-5-11 P-gp reporter qHTS against the NCATS DSHEA and TCM libraries (AID 1919977; active means well fitted curve in the direction sought with a large enough effect; an effect the other way counts as inactive or inconclusive; further: 0% is about no effect). The method in brief:
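Viability of drug-resistant KB-8-5-11 cells is measured by CellTiter-Glo luminescence following roughly 72 h treatment at 37C. Substances were titrated, with bortezomib as intraplate control.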

In assay [14] the target is Cytochrome P450 2C9 (Homo sapiens) (UniProt P11712). Put plainly: qHTS Assay for Inhibitors and Substrates of Cytochrome P450 2C9 (AID 883; active means well fitted curve in the direction sought with a large enough effect; an effect the other way counts as inactive or inconclusive; further: potency means the concentration at half of the fitted maximal effect; nearly all actives have a fitted effect of over 60% in size). The method in brief: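 Signal: luciferase luminescence reporting luciferin produced by CYP2C9. Conditions: 10nM enzyme, Luciferin-H 100uM at KM, 25mM KPO4, 37C, 60 min NADPH-driven reaction. Reference: 57uM sulphaphenazole as 100% inhibition.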

The target in assay [15] is Cytochrome P450 3A4 (Homo sapiens) (UniProt P08684). In words: qHTS Assay for Activators of Cytochrome P450 3A4 (AID 885; active means well fitted curve in the direction sought with a large enough effect; an effect the other way counts as inactive or inconclusive; further: nearly all actives have a fitted effect of over 65% in size). In short, it runs like this: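 Using 20nM recombinant human CYP3A4 in potassium phosphate (200mM), substrate Luciferin-PPXE at 25uM, luminescent luciferin detection followed a 60-min RT NADPH reaction; data scaled to 57 uM ketoconazole.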
Assay [16] concerns the target Peroxisome proliferator-activated receptor delta (Homo sapiens) (UniProt Q03181). In words: qHTS assay for small molecule agonists of peroxisome proliferator-activated receptor delta signaling (AID 588534).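 Further: 0% = DMSO basal wells and 100% = positive control agonist at 10 µM.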 In short, it runs like this:
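EC50 and efficacy values derive from Hill fits of a concentration series in a beta-lactamase reporter cell assay. Exposure is 18 hrs at 37 C, with CCF4 fluorescence as the readout.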

Chain of Cytochrome P450 2C9 (Homo sapiens) (P11712 whole entry, looked up): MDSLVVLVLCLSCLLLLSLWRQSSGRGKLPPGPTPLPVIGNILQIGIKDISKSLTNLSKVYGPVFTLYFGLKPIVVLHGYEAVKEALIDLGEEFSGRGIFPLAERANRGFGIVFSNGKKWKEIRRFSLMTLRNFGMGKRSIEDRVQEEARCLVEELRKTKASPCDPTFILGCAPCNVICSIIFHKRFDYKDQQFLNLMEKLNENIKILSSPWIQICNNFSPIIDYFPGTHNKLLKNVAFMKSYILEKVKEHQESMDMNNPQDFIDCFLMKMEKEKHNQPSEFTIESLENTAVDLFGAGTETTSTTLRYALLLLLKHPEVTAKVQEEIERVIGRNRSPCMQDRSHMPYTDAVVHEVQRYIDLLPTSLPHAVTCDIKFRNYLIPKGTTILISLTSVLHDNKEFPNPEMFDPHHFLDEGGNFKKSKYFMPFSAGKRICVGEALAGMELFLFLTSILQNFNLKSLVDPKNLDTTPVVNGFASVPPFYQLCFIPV
Chain of Phospholipid hydroperoxide glutathione peroxidase GPX4 (Homo sapiens) (P36969 whole entry, looked up): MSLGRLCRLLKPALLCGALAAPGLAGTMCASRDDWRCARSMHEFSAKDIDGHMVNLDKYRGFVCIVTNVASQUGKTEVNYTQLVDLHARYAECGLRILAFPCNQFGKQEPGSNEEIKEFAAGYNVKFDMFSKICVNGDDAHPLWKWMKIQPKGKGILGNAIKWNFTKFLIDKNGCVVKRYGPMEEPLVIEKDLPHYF
Chain of Nuclear receptor subfamily 1 group I member 3 (Homo sapiens) (Q14994 whole entry, looked up): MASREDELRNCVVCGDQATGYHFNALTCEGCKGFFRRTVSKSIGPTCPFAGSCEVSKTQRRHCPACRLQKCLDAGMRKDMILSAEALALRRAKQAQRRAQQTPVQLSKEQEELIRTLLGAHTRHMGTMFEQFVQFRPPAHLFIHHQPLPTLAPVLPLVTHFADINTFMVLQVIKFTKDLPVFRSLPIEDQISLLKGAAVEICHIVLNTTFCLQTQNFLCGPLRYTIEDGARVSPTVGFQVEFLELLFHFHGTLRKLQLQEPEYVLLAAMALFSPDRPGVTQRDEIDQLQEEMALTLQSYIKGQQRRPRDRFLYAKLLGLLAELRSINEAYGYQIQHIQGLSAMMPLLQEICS
Chain of Cytochrome P450 3A4 (Homo sapiens) (P08684 whole entry, looked up): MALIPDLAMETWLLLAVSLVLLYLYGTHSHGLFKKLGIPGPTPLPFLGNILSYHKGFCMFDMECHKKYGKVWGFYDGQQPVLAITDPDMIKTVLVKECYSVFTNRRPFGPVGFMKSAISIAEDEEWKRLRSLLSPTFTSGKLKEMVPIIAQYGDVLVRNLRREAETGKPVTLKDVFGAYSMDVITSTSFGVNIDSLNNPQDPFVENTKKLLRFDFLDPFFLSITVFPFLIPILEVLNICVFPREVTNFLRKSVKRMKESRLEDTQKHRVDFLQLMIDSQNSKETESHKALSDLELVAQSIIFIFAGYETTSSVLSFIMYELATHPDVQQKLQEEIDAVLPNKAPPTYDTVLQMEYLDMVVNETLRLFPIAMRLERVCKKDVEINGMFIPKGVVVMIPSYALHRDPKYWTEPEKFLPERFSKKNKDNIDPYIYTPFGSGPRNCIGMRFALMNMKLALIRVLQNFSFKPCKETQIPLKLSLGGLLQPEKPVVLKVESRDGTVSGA
Chain of Glutathione peroxidase 1 (Homo sapiens) (P07203 whole entry, looked up): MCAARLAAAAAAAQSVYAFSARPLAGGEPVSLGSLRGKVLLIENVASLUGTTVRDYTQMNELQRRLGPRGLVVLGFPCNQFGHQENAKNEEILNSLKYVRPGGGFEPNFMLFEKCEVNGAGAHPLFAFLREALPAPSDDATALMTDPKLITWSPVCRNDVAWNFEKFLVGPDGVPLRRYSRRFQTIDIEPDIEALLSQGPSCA
Chain of Peroxisome proliferator-activated receptor delta (Homo sapiens) (Q03181 whole entry, looked up): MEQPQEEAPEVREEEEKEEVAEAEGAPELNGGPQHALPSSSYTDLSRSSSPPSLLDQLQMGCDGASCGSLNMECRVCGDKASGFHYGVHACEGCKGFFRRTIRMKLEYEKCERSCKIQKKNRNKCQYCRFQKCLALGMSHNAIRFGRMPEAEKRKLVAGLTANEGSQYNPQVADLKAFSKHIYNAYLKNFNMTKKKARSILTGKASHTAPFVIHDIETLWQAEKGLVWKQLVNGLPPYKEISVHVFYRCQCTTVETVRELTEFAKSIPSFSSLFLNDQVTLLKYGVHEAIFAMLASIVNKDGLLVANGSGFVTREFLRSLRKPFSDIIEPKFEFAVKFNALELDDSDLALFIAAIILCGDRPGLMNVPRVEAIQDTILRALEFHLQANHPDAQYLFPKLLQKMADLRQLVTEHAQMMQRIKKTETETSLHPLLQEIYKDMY

In the case of `CC(C)OC(=O)[C@H](C)N[P@](=O)(CO[C@H](C)Cn1cnc2c(N)ncnc21)Oc1ccccc1`, the results for the Potency in [1], in assay [4] and in assay [7] were 0.891 µM (active), 0.0108 µM (active) and 0.0096 µM (active), respectively. In addition, the Potency result in [2], in assay [3], in [5], in [8], in [9] and in assay [10] was “inactive” in each case. In addition, the activity change, negative = inhibition in [6] is -96.1%.

`CCN(CC)CCOC(=O)c1ccc(N)cc1Cl`: the Potency entry in assay [1], in [11], in assay [3] and in assay [5] was “inactive” each time.

In the case of `N#Cc1c(N2C[C@@H]3NCCO[C@H]3C2)c(F)cc2c(=O)c(C(=O)O)cn(C3CC3)c12`, the Potency result in assay [1], in assay [11], in assay [3] and in assay [5] was “inactive” each time.

Regarding `CC1(C)C(/C=C/C=C/C=C/C=C2/N(CCCCS(=O)(=O)O)c3ccc4ccccc4c3C2(C)C)=[N+](CCCCS(=O)(=O)[O-])c2ccc3ccccc3c21`, the Potency entry in assay [1], in assay [11], in assay [3] and in [5] was “inactive” in each case.

Turning to `C=C1CC[C@H](O)C/C1=C\C=C1/CCC[C@]2(C)[C@@H]([C@H](C)CCCC(C)C)CC[C@@H]12`, the Potency entry in assay [1], in assay [11], in [12] and in [13] was “inactive” each time. Further, in assay [7], the Potency was 24.1 µM (active).

With `CCC[C@H](NC(=O)[C@@H]1[C@H]2CCC[C@H]2CN1C(=O)[C@@H](NC(=O)[C@@H](NC(=O)c1cnccn1)C1CCCCC1)C(C)(C)C)C(=O)C(=O)NC1CC1`, the Potency entry in assay [1], in [11], in [3] and in assay [5] was “inactive” in each case. Also, the activity change, negative = inhibition in assay [6] came to 0.184%.

Regarding `C=C[C@]1(C)C[C@@H](OC(=O)CSCCN(CC)CC)[C@]2(C)[C@H](C)CC[C@]3(CCC(=O)[C@H]32)[C@@H](C)[C@@H]1O`, the results for the Potency in assay [1], in assay [4] and in [7] were 20 µM (active), 3.04 µM (active) and 15.2 µM (active), respectively. Moreover, the Potency entry in assay [11], in assay [3] and in assay [5] was “inactive” each time.

As for `C=C(NC(=O)C(=C)NC(=O)c1csc(C2=N[C@H]3c4csc(n4)[C@H]4NC(=O)c5csc(n5)[C@H]([C@@](C)(O)[C@@H](C)O)NC(=O)[C@H]5CSC(=N5)C(=CC)NC(=O)[C@H]([C@@H](C)O)NC(=O)c5csc(n5)[C@]3(CC2)NC(=O)[C@H](C)NC(=O)C(=C)NC(=O)[C@H](C)NC(=O)[C@H](C(C)CC)N[C@@H]2C=Cc3c([C@H](C)O)cc(nc3[C@H]2O)C(=O)O[C@@H]4C)n1)C(N)=O` (some centres not stated), the Potency result in [1] and in [3] was “inactive” each time. In addition, the Potency in [11] is 20 µM (active); in assay [4], 3.41 µM (active); in assay [7], 1.71 µM (active).

On to `COC(=O)N[C@H](C(=O)N1CC2(CC2)C[C@H]1c1ncc(-c2ccc3c(c2)C(F)(F)c2cc(-c4ccc5nc([C@@H]6[C@H]7CC[C@H](C7)N6C(=O)[C@@H](NC(=O)OC)C(C)C)[nH]c5c4)ccc2-3)[nH]1)C(C)C`, for which the Potency entry in [1], in [11], in assay [3] and in assay [5] was “inactive” each time.

As for `C/C(O)=C(\C#N)C(=O)Nc1ccc(C(F)(F)F)cc1`, the Potency result in [1] and in assay [2] was “inactive” in each case.

With `CCCCCCCCCC(=O)OC1(c2ccc(Cl)cc2)CCN(CCCC(=O)c2ccc(F)cc2)CC1`, the Potency entry in assay [1], in assay [11], in assay [3] and in [5] was “inactive” each time.

Regarding `CCOc1ccc2c(c1)C(C)=CC(C)(C)N2`, the results for the Potency in assay [14], in assay [4] and in assay [7] were 2 µM (active), 31.2 µM (active) and 55.5 µM (active), respectively. Also, the Potency entry in [15], in [1], in assay [11], in assay [3] and in [5] was “inactive” in each case. For the same compound, the compound was classed as inactive in [16].
